Screening results: PubChem BioAssay, several laboratories
MEKK2wt PB1 HTS = raises or lowers MEK5 binding to wildtype human MEKK2 PB1 domain | binding response (% of control), % at 10 µM | 290,000 tested, 1.1% active | bead flow cytometry, Alexa488-MEK5 binding to MEKK2 WT; actives lie on both sides | Q9Y2U5; in the data active = binding response below about 67% or above about 130%
MEKK2mut PB1 HTS = signal of MEK5 binding to mutant human MEKK2 PB1 domain | bead flow cytometry, Alexa488-MEK5 binding to MEKK2 mutant | percent response, % at 10 µM | 290,000 tested, 0.35% active | AID 1530; in the data active = percent response above about 24%, passing the limit was not always enough
MEKK3 PB1 HTS = modulators (inhibitors or enhancers) of MEK5 binding to human MEKK3 PB1 domain | Q99759 | bead-based flow cytometry, Alexa488-MEK5 binding to MEKK3; actives lie on both sides; 0 = blocked by unlabeled MEK5, 100 = vehicle | binding response (% of control), % at 10 µM | 290,000 tested, 1.4% active | AID 1529;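 active = binding response more than 3 SD above or below the average of its plate-row segment, actives on both sides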;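 also: Alexa488 bead fluorescence after subtracting the streptavidin-only scavenger bead signal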
Target sequence (Q99759 whole entry, looked up, the tested form may be a part): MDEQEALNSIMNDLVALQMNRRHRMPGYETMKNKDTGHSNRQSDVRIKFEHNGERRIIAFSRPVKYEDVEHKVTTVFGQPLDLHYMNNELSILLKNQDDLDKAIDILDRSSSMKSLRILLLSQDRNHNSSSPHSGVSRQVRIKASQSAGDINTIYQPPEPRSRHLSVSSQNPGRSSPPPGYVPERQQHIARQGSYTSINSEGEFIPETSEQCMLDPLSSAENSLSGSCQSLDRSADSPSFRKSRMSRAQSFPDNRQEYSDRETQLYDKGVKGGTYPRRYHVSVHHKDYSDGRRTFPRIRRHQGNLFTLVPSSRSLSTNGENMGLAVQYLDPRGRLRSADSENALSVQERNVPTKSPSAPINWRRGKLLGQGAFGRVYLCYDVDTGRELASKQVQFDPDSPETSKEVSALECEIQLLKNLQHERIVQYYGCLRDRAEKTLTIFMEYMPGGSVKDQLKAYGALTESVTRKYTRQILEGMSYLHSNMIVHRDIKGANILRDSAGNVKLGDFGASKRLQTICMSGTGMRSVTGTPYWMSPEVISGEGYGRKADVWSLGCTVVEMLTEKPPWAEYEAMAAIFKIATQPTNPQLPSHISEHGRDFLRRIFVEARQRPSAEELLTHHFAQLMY
UBC13 inh = human UBC13 polyubiquitination inhibition; 330,000 tested, 0.47% active; UBC13 polyubiquitin chain formation, TR-FRET; P61088; inhibition, % at 20 µM; in the data active = inhibition above about 45%, passing the limit was not always enough
Target sequence (P61088 whole entry, looked up): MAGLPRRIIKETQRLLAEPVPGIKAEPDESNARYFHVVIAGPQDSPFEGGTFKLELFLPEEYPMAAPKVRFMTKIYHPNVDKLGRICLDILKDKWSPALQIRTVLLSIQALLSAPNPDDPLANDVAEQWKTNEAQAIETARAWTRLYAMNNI
MEKK2wt confirm = raises or lowers MEK5 binding to wildtype human MEKK2, retest | binding response (% of control), % at 10 µM | 5,900 tested, 2.4% active | bead flow cytometry, Alexa488-MEK5 binding to MEKK2 WT; actives lie on both sides | shares compounds with MEKK3 PB1 HTS; in the data active = binding response below about 16% or above about 210%; inactive = in between
MEKK2mut-MEK5 = signal of MEK5 binding to mutant human MEKK2, retest; shares compounds with MEKK3 PB1 HTS; 5,900 tested, 2% active; bead flow cytometry, Alexa488-MEK5 binding to MEKK2 mutant; percent response, % at 10 µM; in the data active = percent response mostly above about 71%, no sharp cut-off; inactive = mostly below about 38%;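 also: higher means compound restores mutant binding toward wildtype level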
MEKK3 confirm = MEKK3-MEK5 PB1 inhibition, single concentration confirmation; binding response (% of control), % at 10 µM; bead flow cytometry, Alexa488-MEK5 binding to MEKK3; stronger effect = lower value; 5,900 tested, 1.8% active; shares compounds with MEKK3 PB1 HTS; AID 1894;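 active = binding response below 72% of control, or above a set upper limit, though filed actives all read lower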
Of the large screens only hits and unclear results are named; the others gave an inactive call (follow-up assays come after a bar, where shown); [ ] = dose if it differs, or a comment. An excerpt weighted towards active compounds, which were near 2.3% of everything screened.

Cc1cc(N2CCC(N(C)C3CCCC3)CC2)nc2cc(O)ccc12	MEKK2wt PB1 HTS 142, MEKK2mut PB1 HTS 24 | MEKK2wt confirm inactive | MEKK2mut-MEK5 inactive | MEKK3 confirm inactive
CS/C(N)=N/N=C/c1c(O)ccc2ccccc12	MEKK3 PB1 HTS 133.0 | MEKK2wt confirm inactive | MEKK2mut-MEK5 inactive | MEKK3 confirm inactive
CC1CCN(S(=O)(=O)c2ccc(S(=O)(=O)NCC(=O)C(C)(C)C)cc2)CC1	MEKK2wt PB1 HTS 32.0[inhibitor], MEKK3 PB1 HTS 23.0[inhibitor] | MEKK2wt confirm inactive | MEKK2mut-MEK5 inactive | MEKK3 confirm inactive
COc1cc(C(CC(=O)N2CCOCC2)c2c(OC)cc(OC)c3ccc(=O)oc23)cc(OC)c1OC (centres undefined)	none
Cc1oc2ccc(O)cc2c1C(=O)c1ccc(F)cc1	none (no result: MEKK2wt PB1 HTS, MEKK2mut PB1 HTS, MEKK3 PB1 HTS)
O=C(CSc1nncc2ccccc12)Nc1ccc(C(=O)O)cc1	none
CCOc1cccc(CNCc2ccc(C(=O)O)cc2)c1	MEKK3 PB1 HTS 50[inhibitor] | MEKK2wt confirm inactive | MEKK2mut-MEK5 inactive | MEKK3 confirm inactive
NC(=O)c1cc([N+](=O)[O-])c(Cl)cc1NCc1cccnc1	none (no result: MEKK2wt PB1 HTS, MEKK2mut PB1 HTS, MEKK3 PB1 HTS)
CCOC(=O)c1ccc(NC(=O)COc2ccc(CNCCO)cc2OCC)cc1	none
COc1ccc(C23CC4CC(CC(C4)C2)C3)cc1C(=O)NCCN(C)C	MEKK2wt PB1 HTS 140 | MEKK2wt confirm inactive | MEKK2mut-MEK5 inactive | MEKK3 confirm inactive
COc1ccc(-c2nnn(CC(=O)NC3CCCc4ccccc43)n2)cc1OC (centres undefined)	MEKK3 PB1 HTS 122 | MEKK2wt confirm inactive | MEKK2mut-MEK5 inactive | MEKK3 confirm inactive
C#C[C@]1(O)CC[C@H]2[C@@H]3[C@H](C)CC4=C(CCC(=O)C4)[C@H]3CC[C@@]21C	none
CC(=O)c1ccc(NC(=O)C[n+]2cccc(C)c2)cc1	none
COc1cc(/C=N/NS(=O)(=O)c2ccc(C(C)(C)C)cc2)cc([N+](=O)[O-])c1O	MEKK2wt PB1 HTS 48[inhibitor] | MEKK2wt confirm inactive | MEKK2mut-MEK5 inactive | MEKK3 confirm inactive
Nc1cc(S(=O)(=O)Nc2cc(Cl)ccc2Cl)ccc1N1CCCC1	MEKK2wt PB1 HTS 40.0[inhibitor], MEKK3 PB1 HTS 36.0[inhibitor] | MEKK2wt confirm inactive | MEKK2mut-MEK5 inactive | MEKK3 confirm inactive
CN(C)CCC(=O)c1ccc(Cl)cc1	MEKK2mut PB1 HTS 27 | MEKK2wt confirm inactive | MEKK2mut-MEK5 inactive | MEKK3 confirm inactive
CNc1ccc(Br)cc(C(=O)/C=C/c2ccc3c(c2)OCO3)c1=O	MEKK2wt PB1 HTS 66[inhibitor] | MEKK2wt confirm inactive | MEKK2mut-MEK5 inactive | MEKK3 confirm inactive
Cc1cn([C@H](C(=O)NCCCCCCCCCCC(=O)N2CCN(C(=O)OC(C)(C)C)CC2)[C@@H](C)O)nn1	none (no result: MEKK2wt PB1 HTS, MEKK2mut PB1 HTS, MEKK3 PB1 HTS)
CCc1ccc(CCN2C(=O)c3ccccc3C2=O)nc1	MEKK3 PB1 HTS 75[inhibitor] | MEKK2wt confirm inactive | MEKK2mut-MEK5 inactive | MEKK3 confirm inactive
Cc1csc(SCC(=O)NCCc2ccc(Cl)cc2Cl)n1	MEKK3 PB1 HTS 69[inhibitor] | MEKK2wt confirm inactive | MEKK2mut-MEK5 inactive | MEKK3 confirm inactive
CCN(CCNC(=O)C1CCCN(Cc2nc(-c3ccc(OC)cc3)oc2C)C1)c1ccccc1 (centres undefined)	none
O=C(NCCCN1CCCC1=O)C1CCN(S(=O)(=O)c2cccc(Cl)c2Cl)CC1	none (no result: MEKK2wt PB1 HTS, MEKK2mut PB1 HTS, MEKK3 PB1 HTS)
CCCC(=O)NC(=S)Nc1nc(-c2ccc(OC)cc2)cs1	MEKK3 PB1 HTS 137 | MEKK2wt confirm inactive | MEKK2mut-MEK5 inactive | MEKK3 confirm inactive
COC(=O)C1=C(C(=O)OC)C2C(C)=CC(C)=CN2C(C(=O)OC)=C1C(=O)OC (centres undefined)	none
CCOc1ccc(NC(=O)c2ccc3c(SCC(=O)O)c4c(nc3c2)CCCC4)cc1	MEKK3 PB1 HTS 137 | MEKK2wt confirm inactive | MEKK2mut-MEK5 inactive | MEKK3 confirm inactive
O=C(NC(=S)NCc1cccnc1)c1ccccc1[N+](=O)[O-]	MEKK2wt PB1 HTS 2.0[inhibitor], MEKK3 PB1 HTS 2.0[inhibitor] | MEKK2wt confirm inactive | MEKK2mut-MEK5 inactive | MEKK3 confirm inactive
C/C(=N\Nc1cc(N2CCCCC2)nc(C)n1)c1ccc(Br)cc1	MEKK2wt PB1 HTS 183, MEKK2mut PB1 HTS 45 | MEKK2wt confirm inactive | MEKK2mut-MEK5 inactive | MEKK3 confirm inactive
Cc1[nH]n(-c2ccccc2)c(=O)c1/C=N/NC(=O)COc1ccccc1[N+](=O)[O-]	MEKK3 PB1 HTS 158 | MEKK2wt confirm inactive | MEKK2mut-MEK5 inactive | MEKK3 confirm inactive
CC1(C)CC(=O)C(C(c2cccc([N+](=O)[O-])c2)C2C(=O)CC(C)(C)CC2=O)C(=O)C1	none
C/C=C(\C)CN1CCCC(CO)(Cc2ccccc2)C1 (centres undefined)	none
CN(CC(=O)Nc1ccc(F)cc1[N+](=O)[O-])Cc1ccccc1	none
COc1ccc(NC(=O)CSc2nnc3ccc(-c4cccnc4)nn23)cc1OC	none (no result: MEKK2wt PB1 HTS, MEKK2mut PB1 HTS, MEKK3 PB1 HTS)
O=C(C[n+]1cccc(CNC(=O)c2ccc(OC(F)F)cc2)c1)Nc1cc(C(F)(F)F)ccc1Cl	MEKK2wt PB1 HTS 144.0 | MEKK2wt confirm inactive | MEKK2mut-MEK5 inactive | MEKK3 confirm inactive
O=C(CN1CCN(c2ccccc2Cl)CC1)NC1CCCc2ccccc21 (centres undefined)	MEKK3 PB1 HTS 129 | MEKK2wt confirm inactive | MEKK2mut-MEK5 inactive | MEKK3 confirm inactive
C=CCOc1ccc(/C=C2\N=C(C)OC2=O)cc1OC	MEKK2wt PB1 HTS 53[inhibitor], MEKK3 PB1 HTS 61[inhibitor] | MEKK2wt confirm inactive | MEKK2mut-MEK5 inactive | MEKK3 confirm inactive
CC(=O)Nc1nnc(-c2ccccn2)o1	MEKK3 PB1 HTS 134 | MEKK2wt confirm inactive | MEKK2mut-MEK5 inactive | MEKK3 confirm inactive
CC(C)CN1CCNC(=O)C1CC(=O)NCCc1cnn(-c2ccccc2)c1 (centres undefined)	none
OCC[C@H]1C[C@@H](O)[C@H](O)[C@]2(CCCO2)O1	none
O=C(COC(=O)C1(c2ccc(Cl)cc2)CCCC1)Nc1ncc(C(F)(F)F)cc1Cl	none
CCOC(=O)c1ccc(NC(=O)CSc2nnc(C3CCCCC3)n2C)cc1	MEKK3 PB1 HTS 126.0 | MEKK2wt confirm inactive | MEKK2mut-MEK5 inactive | MEKK3 confirm inactive
O=C(CCN1CCC(c2ccccc2)C1)c1cccs1 (centres undefined)	MEKK3 PB1 HTS 81[inhibitor] | MEKK2wt confirm inactive | MEKK2mut-MEK5 inactive | MEKK3 confirm inactive
Clc1ccccc1CN1CCN(/N=C/C=C/c2ccco2)CC1	none
CCN(CC)S(=O)(=O)c1ccc(OC)c(NC(=O)c2cc3c(=O)n4ccccc4nc3s2)c1	MEKK3 PB1 HTS 130 | MEKK2wt confirm inactive | MEKK2mut-MEK5 inactive | MEKK3 confirm inactive
